Results from article PMC5540273 (PLoS ONE, 2017).

system: EPHB6
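Also: kd values determined as follow-up on hits from a single-replicate KINOMEscan panel screen.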

Row | SMILES | Kd [nM]
1 | Nc1nccc2scc(-c3ccc4c(c3)CCN4C(=O)Cc3ccccc3)c12 [GSK2576924] | 340
2 | Cl.c1ccc(Cn2cnc3cc(Nc4ncnc5ccccc45)ccc32)cc1 [GW272142] | 510
3 | COc1cc(Nc2nccc(N3CCC(NC(=O)C4COc5ccccc5O4)C3)n2)cc(OC)c1OC (centres unmarked) [GSK1379761] | 110
4 | COc1cc(Nc2nccc(N3CCC(NC(=O)C(C)c4ccc(Cl)cc4)C3)n2)cc(OC)c1OC (centres unmarked) [GSK1379757] | 100
5 | C[C@@H]1CC[C@H](C(=O)NC2CCCCC2)CN1c1cc(-c2ccc3c(N)n[nH]c3c2)nc(N)n1 [GSK2291363] | 49

system: T1, GRK3
T1 construct: gene ADRBK2

Row | SMILES | Kd [nM]
6 | Nc1nccc2scc(-c3ccc4c(c3)CCN4C(=O)Cc3ccccc3)c12 [GSK2576924] | > 10000
7 | O=C(Nc1n[nH]c2nc(-c3ccccc3)c(Cl)cc12)C1CC1 [SB-734909] | > 10000
8 | Cc1nn2c(=O)cc(N3CCOCC3)nc2n1Cc1cccc(Cl)c1Cl [GSK2342769] | > 10000
